# The campaign covered roughly 63,000 compounds. About 1,100 (1.7%) were called active.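 How the source made its calls: active means compounds whose percent cytotoxicity in the single-dose primary screen, scaled between solvent and toxic-drug controls, exceeds 50; inactive means the rest.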 For the sample, actives were picked, then their nearest neighbours and some compounds at random. Entries with a potency or affinity are not part of this list.
# Assay: viability loss of HPDE-C7K cells – cell-based, fluorescence, HTS, primary screen (AID 431);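 further: 0% = DMSO solvent wells and 100% = doxorubicin-treated wells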
# Settings: HPDE-C7K KRASV12 cells, Alamar Blue viability, 48 h; at 10 µM; hits give high values
row,Structure (SMILES),cytotoxicity
1,CC[C@@H](C)[C@H](NC(=O)OC(C)(C)C)c1nnc(S(=O)(=O)Cc2cc(C)ccc2C)o1,46.9% (inactive)
2,O=C(NC1CCCCC1)N1CCC(c2nc3ccc(Cl)cc3[nH]2)CC1,7.4% (inactive)
3,CCOC(=O)CCc1c(C)n(CC)c2ncnn2c1=O,2.5% (inactive)
4,CC1CC(C)CN(S(=O)(=O)c2ccc(C(=O)Nc3nnc(-c4cccs4)o3)cc2)C1 (centres undefined),56.6% (active)
5,Cn1c(SC2=CS(=O)(=O)c3ccccc32)nc2ccccc21,86.7% (active)
6,Cc1c(NC(=O)c2ccc(Br)o2)c(=O)n(-c2ccccc2)n1C,12.6% (inactive)
7,C=CCn1c2ccccc2c2nnc(SCCCn3c(=O)[nH]c4ccccc43)nc21,68.6% (active)
8,Cc1cc(N2C(=O)C(=O)/C(=C(/O)c3ccc(Cl)cc3)C2c2cccc(Br)c2)no1 (centres undefined),60.6% (active)
9,Oc1ccccc1-c1cc(-c2ccccc2Cl)[nH]n1,15.9% (inactive)
10,CCn1c(SCC(=O)NCc2ccco2)nc2cccnc21,-20.4% (inactive)
11,COC(=O)C1=C(N)Oc2cc(C)oc(=O)c2C1c1ccncc1 (centres undefined),-2.1% (inactive)
12,COC(=O)c1c(C(=O)OC)c2n(c1C)Cc1ccccc1C2,3% (inactive)
13,COc1cc2nc(CC(C)C)n(NC(=O)c3ccccc3)c(=O)c2cc1OC,-0.2% (inactive)
14,CCCSCCCNC(=O)Cn1cc2c(n1)CCC(C)C2 (centres undefined),4.6% (inactive)
15,Clc1ccccc1Cn1nnc2c(Nc3ccccc3)ncnc21,-4.9% (inactive)
16,COc1ccc(CNC(=O)C(C#N)c2nc3ccccc3nc2N2CCCC2)cc1 (centres undefined),-9.7% (inactive)
17,CCc1ccc(OCC(=O)N(C)C)c(Br)c1,7% (inactive)
18,COc1cc2c(C#N)c(N3CCCCC3)nc(N)c2c(N)n1,56.9% (active)
19,COC(=O)c1ccc(OC(=O)c2ccco2)cc1,-32.6% (inactive)
20,O=S(=O)(Nc1cccc2cccnc12)c1ccc(S(=O)(=O)N2CCCC2)cc1,70.3% (active)
21,COc1ccc(C2NC(=O)c3n[nH]c(C)c32)c(OC)c1 (centres undefined),2.8% (inactive)
22,Cc1cnc(NC(=O)c2c(O)c3cccc4c3n(c2=O)CCC4)s1,91.8% (active)
23,OC1CCN(Cc2cccc(Oc3ccccc3)c2)CC1,20.9% (inactive)
24,COc1ccc(C2CC(=O)C3=C(C2)NC(C)=C(C#N)C3c2ccc(N(C)C)cc2)cc1 (centres undefined),-3.8% (inactive)
25,Cc1[nH]c(=S)[nH]c(=O)c1Cc1ccccc1,-7.5% (inactive)

row,Structure (SMILES),cytotoxicity
1,[O-][n+]1onc2c1CCc1nnc(-c3ccccc3)cc1-2,8.2% (inactive)
2,CCC(=O)Nc1cc(NC(=O)CSc2ncc(-c3ccc(F)cc3)n2Cc2ccco2)ccc1C,3.3% (inactive)
3,CCSc1nnc(NC(=O)NC(CC)(C(F)(F)F)C(F)(F)F)s1,19.4% (inactive)
4,CCOC(=O)Cc1cc(=O)n(-c2nc3ccccc3s2)[nH]1,79.8% (active)
5,CC1CCCN(C(=O)c2ccc3nc[nH]c3c2)C1 (centres undefined),-23.2% (inactive)
6,O=C1CC(O)(C(F)(F)F)Oc2c1ccc1ccccc21 (centres undefined),88.6% (active)
7,C=CCOc1nc2c(c(=O)n(C)c(=O)n2C)n1Cc1ccc(Cl)cc1Cl,-24.2% (inactive)
8,O=C(Oc1ccc2c(c1)OCO2)c1cccs1,-6% (inactive)
9,CCOC(=O)c1ccc(N2C(=O)C(C)=C(C)C2=O)cc1,35.6% (inactive)
10,CCOC(=O)N1CCN(Cc2nc3c(c(=O)[nH]c(=O)n3C)n2CCCc2ccccc2)CC1,-0.5% (inactive)
11,Cc1ccc(-c2csc3nnc(SCC(=O)Nc4nsc(-c5ccccc5)n4)n23)cc1,-0.3% (inactive)
12,COc1cc(CN2CCSCC2)cc(OC)c1OC,-7.4% (inactive)
13,O=C1c2oc3ccc(F)cc3c(=O)c2C(c2ccc(F)cc2)N1CCCN1CCOCC1 (centres undefined),-15.7% (inactive)
14,C[C@]12CC[C@@H]3c4ccc(OC(=O)c5ccccc5)cc4CC[C@H]3[C@@H]1CC[C@@H]2O,54.4% (active)
15,O=C(CN1C(=O)NC2(CCCCCCC2)C1=O)N1CCOCC1,-1.1% (inactive)
16,c1ccc(Cn2c(SCc3nc4ccccc4s3)nnc2-c2ccco2)cc1,8.5% (inactive)
17,Cc1cc(Nc2ccc3ccccc3c2)n2ncnc2n1,-8.1% (inactive)
18,CCOc1ccccc1OCC(=O)O,6.8% (inactive)
19,CN1CCN(C(=O)c2cc3c(n(-c4ccccc4)c2=O)CC(C)(C)CC3=O)CC1,-5% (inactive)
20,O=C(O)c1cc(C(=O)O)c(-c2ccccc2)c(C(=O)O)c1,-12.8% (inactive)
21,CCOC(=O)c1c(C)oc2c1c(C=NC1CCS(=O)(=O)C1)c(O)c1ccccc12 (centres undefined),23.8% (inactive)
22,CCN1CCN(c2ncc3c(n2)CC(c2ccc(OC)c(OC)c2)CC3=O)CC1 (centres undefined),14.6% (inactive)
23,CCN(Cc1cc2ccccc2[nH]c1=O)C(=O)C1CCCCC1,-7.8% (inactive)
24,Cn1c(N2CCCC2)nc2c1c(=O)n(Cc1ccc(Cl)cc1)c(=O)n2C,26.3% (inactive)
